# Test results as given in PubChem BioAssay (NCATS).
# “And” between values parts separate entries of the source, which are not always exact repeats. Equal entries are not always repeated. Records with an inconclusive call do not appear. A call without a number means that no potency is given here. A structure can be active in one record and inactive in another. The source made the active and inactive calls. Calls come from the whole dose curve; as a rule, active = well fitted cell-killing curve with a large enough effect; inconclusive = small, poorly fitted or top-dose-only effect; inactive = flat fitted curve, though single readings scatter.
# Experiment: Cellular viability qHTS for adrenocortical cancer (ACC) cell line NCI-H295R (AID 1963990); note: nearly all actives have a fitted effect of over 60% in size
# Details: CellTiter-Glo ATP luminescence, 48 h; series mostly up to 46.1 µM
# From the text: PI: Naris Nilubol, MD Surgical Oncology Program, National Cancer Institute (NCI) National Institute of Health (NIH), Bethesda, Maryland Adrenocortical cancer (ACC) is a rare malignancy with poor survival outcomes and few treatment options. Currently, mitotane is the only FDA-approved therapy for ACC. Although adjuvant radiation therapy is rarely utilized, it has the potential to improve survival in select cases. Through a quantitative high-throughput drug screen (qHTS), we identified auranofin (AF), a thioredoxin reductase (TXNRD) inhibitor, as a promising candidate drug. This study aims to evaluate whether AF can enhance the efficacy of radiation therapy in the treatment of ACC. Two human ACC cell lines, SW-13 and NCI-H295R, were screened using the National Center for Advancing Translational Sciences (NCATS) Pharmaceutical Collection (NPC) and the Mechanism Interrogation PlatE (MIPE) library (~4,991 compounds). CellTiter-Glo (Cat # G7570, Promega, Madison, WI) was utilized to measure cell viability. Described herein are the results of the corresponding viability assay.
# PROTOCOL TABLE (as described by Inglese J, Shamu CE and Guy RK. 2007) SEQUENCE No. (e.g., 1, 2, 3, etc.); […] (e.g., Cells, Incubation, Reagent, etc.); VALUE; DESCRIPTION. 1; Cells; 5 uL; white, solid-bottom, 1536-well tissue-culture treated plates. 2; Time; overnight culture at 37C with 5% CO2. 3; Compounds and control; 23 nL; Kalypsis pin tool (Wako USA) equipped with a 1536-well pin head to transfer to the assay plates. 4; Time; 48 hours; 37C with 5% CO2. 5; Reagent; 4 uL; CellTiter-Glo luminescent substrate mix. 6; Time; 20 min at room temperature. 7; Detection; Luminescence; ViewLux plate reader NOTES (numbers refer to Sequence numbers above) 1. NCI-H295R cells were harvested from a T175 flask and resuspended in ITS-supplemented DMEM serum-free medium at a concentration of 300 000 cells/mL. Then 5 uL of resuspended cells were dispensed into each well of white, solid-bottom, 1536-well tissue-culture-treated plates using a multidrop combi dispenser. The plates were covered with stainless steel gasket lids. 2-3. The plates were cultured overnight at 37C with 5% CO2. Twenty-three nL of compounds (eight selected concentrations from the NPC / MIPE) or positive control (10 mM stock of bortezomib) in DMSO was transferred to each well of the assay plate using a pin tool (Kalypsys, San Diego, CA, USA). The final concentration of the compounds in the 5 uL assay volume ranged from 0.5 nM to 46 uM. 4-6. After 48 hours of incubation at 37C and 5% CO2, 4 uL of CellTilter-Glo luminescent substrate mix (Promega, Madison, WI, USA) was added to each well. Then the plates were incubated for 20 minutes at room temperature. 7. After incubation, luminescence was measured using a ViewLux plate reader (PerkinElmer, Waltham, MA, USA) with a clear filter was used to measure the number of metabolically competent cells. To determine compound activity in the qHTS assay, the titration-response data for each sample was plotted and modeled by a four-parameter logistic fit yielding IC50 and efficacy (maximal response) values. Raw plate reads for each titration point were normalized relative to positive control ([…], 100% inhibition) and DMSO-only wells (basal, 0%). REFERENCES: Inglese J, Shamu CE and Guy RK, Reporting data from high throughput screening of small molecule libraries, Nature Chemical Biology, 2007, 3(8): 438-441. doi.org/10.1038/nchembio0807-438.
Compound,Potency,"activity change, negative = viability loss"
C=C1c2cccc(O)c2C(O)=C2C(=O)[C@@]3(O)C(O)=C(C(N)=O)C(=O)[C@@H](N(C)C)[C@@H]3[C@@H](O)[C@H]12,inactive,–
Cn1cnc([N+](=O)[O-])c1Sc1ncnc2nc[nH]c12,3.98 µM (active) and 8.2 µM (active) and 5.62 µM (active),–
Cn1c(NC[C@@H](N)Cc2ccccc2)nc(-c2ccncc2)c(-c2ccc3ccccc3c2)c1=O,31.6 µM (active),–
CC1CCC(n2c3cnccc3c3cnc(Nc4ccc5c(n4)CCN(C(=O)CO)C5)nc32)CC1 (stereo not given),–,3.35% [at 9.17 µM] (inactive)
Cc1ccc(S(=O)(=O)NC(=O)NN2CC3CCCC3C2)cc1 (stereo not given),inactive,–
CCCn1c(=O)c2[nH]c(C34CC5CC3C[C@@H](C5)C4)nc2n(CCC)c1=O,inactive,–
COc1cc(S(N)(=O)=O)cc(C(=O)O)c1OC,inactive,–
Cc1cc(NC(=O)C2=C(O)c3ccccc3S(=O)(=O)N2C)no1,inactive,–
O=C(c1ccc(Nc2nc(C3CC3)cn3c(-c4cn[nH]c4)cnc23)c(F)c1)N1CCOCC1,7.94 µM (active),–
OC1CCC(Nc2ncc3nc(Nc4c(F)cc(F)cc4F)n([C@@H]4CCOC4)c3n2)CC1 (stereo not given in full),inactive,–
CC(=O)OCC(=O)[C@@]1(O)[C@H](C)C[C@H]2[C@@H]3C=C(C)C4=Cc5c(cnn5-c5ccccc5)C[C@]4(C)[C@@H]3[C@@H](O)C[C@@]21C,25.1 µM (active),–
C[C@H]1CN(C[C@H](Cc2ccccc2)C(=O)NCC(=O)O)CC[C@@]1(C)c1cccc(O)c1,inactive,–
OCCN1C[C@H](O)[C@@H](O)[C@H](O)[C@H]1CO,inactive,–
CCCCCCCOc1ccc(CCC(N)(CO)CO)cc1C(F)(F)F,10 µM (active),–
CCN1CCCC1CN (stereo not given),inactive,–
C1CCN2C[C@@H]3C[C@@H](CN4CCCC[C@@H]34)[C@H]2C1,inactive,–
COC(=O)C(c1ccccc1Cl)N1CCc2sccc2C1 (stereo not given),inactive,–
COCc1c(C(C)C)nc(C(C)C)c(/C=C/[C@@H](O)C[C@@H](O)CC(=O)O)c1-c1ccc(F)cc1,1.16 µM (active),–
CCN(Cc1ccncc1)C(=O)C(CO)c1ccccc1 (stereo not given),inactive,–
CCCS(=O)(=O)Nc1ccc(F)c(C(=O)c2c[nH]c3ncc(-c4ccc(Cl)cc4)cc23)c1F,inactive,–

Compound,Potency,"activity change, negative = viability loss"
CCCN[C@H]1CCc2nc(N)sc2C1,inactive,–
NS(=O)(=O)c1ccc(N2CCCCS2(=O)=O)cc1,inactive,–
CC(C)(C)NCC(O)COc1ccc(NC(=O)NC2CCCCC2)cc1 (stereo not given),inactive,–
CC(C)(Sc1cc(C(C)(C)C)c(O)c(C(C)(C)C)c1)Sc1cc(C(C)(C)C)c(O)c(C(C)(C)C)c1,inactive,–
CNc1nc(C)nc(N[C@H]2CCC[C@@H](C(=O)NCc3ccc(C#N)cc3C(F)(F)F)C2)n1,inactive,–
O=C(Nc1cnn2ccc(N3CCC[C@@H]3c3cc(F)ccc3F)nc12)N1CC[C@H](O)C1,inactive,–
N#Cc1ccc(NC(=O)Nc2ccccc2Br)c2n[nH]nc12,inactive,–
C=CC(=O)Nc1cc2c(Nc3ccc(F)c(Cl)c3)ncnc2cc1OCCCN1CCOCC1,1.46 µM (active) and 6.31 µM (active),–
Nc1[nH]nc2nnc(-c3c(-c4ccccc4)nn4ccccc34)cc12,inactive,–
OCc1ccccc1O[C@@H]1O[C@H](CO)[C@@H](O)[C@H](O)[C@H]1O,inactive,–
O=c1[nH]c(-c2ccc(C(F)(F)F)cc2)nc2c1CSCC2,inactive,–
CC(C)(C)CC(C)(C)c1ccc(O)c(Cc2ccc(Cl)cc2Cl)c1,5.8 µM (active),–
N#CCC(=O)NN,inactive,–
O=C(/C=C/c1ccc(O)c(O)c1)O[C@@H]1C[C@@](OC(=O)/C=C/c2ccc(O)c(O)c2)(C(=O)O)C[C@@H](O)[C@@H]1O,inactive,–
Cc1c(Cn2c(C)nc3c(C(=O)O)cc(N4CCOCC4)cc32)cccc1C(F)(F)F,inactive,–
O=C(O)c1nc(=O)[nH]c(=O)[nH]1,inactive,–
O=C(O)c1ccccc1NCCc1ccccc1,inactive,–
c1ccc(CNCc2ccc(CN3CCCNCCNCCCNCC3)cc2)nc1,inactive,–
O=C(O)c1cc(=O)c2ccccc2o1,inactive,–
OCCN(CCO)c1nc(N2CCCCC2)c2nc(N(CCO)CCO)nc(N3CCCCC3)c2n1,1.46 µM (active) and inactive,–
